Experimental findings from PubChem BioAssay AID624040 (The Scripps Research Institute Molecular Screening Center, 2012) are described below.

About 2,100 (0.58%) of roughly 360,000 compounds were called active. This excerpt belongs to a sample that is enriched for actives. Values without a mark were called inactive.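 The calls were made as follows: active = inhibition above a per-plate cutoff, the mean of that plate's test compounds plus 3 SD (cut at about 27% in these data); inactive = the rest.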

Muscarinic acetylcholine receptor M5 (Homo sapiens), sequence (P08912 whole entry, looked up): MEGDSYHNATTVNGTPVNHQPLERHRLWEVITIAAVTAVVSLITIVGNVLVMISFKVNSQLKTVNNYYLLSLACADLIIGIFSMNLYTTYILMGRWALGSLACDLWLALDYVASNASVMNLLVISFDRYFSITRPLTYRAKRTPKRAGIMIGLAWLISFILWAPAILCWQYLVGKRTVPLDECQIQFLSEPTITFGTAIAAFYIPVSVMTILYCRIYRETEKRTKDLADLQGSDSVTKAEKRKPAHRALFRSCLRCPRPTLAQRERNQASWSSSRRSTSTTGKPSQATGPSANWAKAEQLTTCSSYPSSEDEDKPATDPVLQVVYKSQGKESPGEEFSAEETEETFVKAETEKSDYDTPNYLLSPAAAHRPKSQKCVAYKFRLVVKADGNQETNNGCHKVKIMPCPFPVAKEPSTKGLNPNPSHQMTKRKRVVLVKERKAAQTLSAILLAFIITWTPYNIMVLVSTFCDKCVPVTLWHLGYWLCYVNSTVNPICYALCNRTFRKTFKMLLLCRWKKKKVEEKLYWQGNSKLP

This assay has as its target Muscarinic acetylcholine receptor M5 (Homo sapiens) (UniProt P08912). Kind of assay: CHRM5 blockers of acetylcholine calcium response – CHO cells, Fluo-8 calcium fluorescence, primary screen (AID 624040).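 Also: 0% = acetylcholine EC80 with DMSO and 100% = DMSO without agonist.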 The note with it: CHO-hM5 cells, ACh EC80, at 3 µM, stronger effect = higher value.
For `C[C@H](CO)N1C[C@H](C)[C@@H](CN(C)S(=O)(=O)c2ccc(F)cc2)OCc2cnnn2CCCC1=O`, the inhibition is -6.37%.
Turning to `O=C(O)c1n[nH]nc1-c1ccccc1`, the inhibition is -3.66%.
With `COC(=O)c1ccc(NC(=O)c2ccccc2NS(=O)(=O)c2ccccc2)cc1`, the inhibition is 31.6% (active).
For `Cc1ccc(S(=O)(=O)N2CCC(C(=O)N3CCCCCCC3)CC2)cc1`, the inhibition was 1.57%.
Take `O=C(CCCN=C1NS(=O)(=O)c2ccccc21)OCC(=O)c1ccc(F)c(F)c1`: the inhibition is 7.17%.
As for `CC(=O)c1c(N2CCOCC2)nc(=S)n(Cc2ccccc2)c1C`, the inhibition was 10%.
For `COC(=O)[C@]12CCCCC=C1N(CCC1=CCCCC1)C(=O)[C@H](CC(=O)N1CCSCC1)C2`, the inhibition was 1.29%.
With `CC(C)(C)C(=O)/C(C#N)=C/c1ccc(O)cc1`, the inhibition is 4.34%.
Turning to `CC(=O)NC(CC(=O)Nc1nccs1)c1ccccc1` (stereo unspecified), the inhibition is -3.08%.
As to `CC(C)NS(=O)(=O)c1ccc(OCC(=O)NC2CCCCCC2)cc1`, the inhibition was 1.3%.
Consider `CC(C)(C)NC(=O)NC(=O)COC(=O)CCC1CCCCC1`, for which the inhibition is -5.64%.
For the compound `CCCCCCCCn1c2c(c(=N)c3c1CCC3)CCCC2`, the inhibition is 32.9% (active).
In the case of `COc1ccc(CCNc2nc(C)cc(C)n2)cc1OC` it was 1.9%; in that of `O=S(=O)(NCCCc1ccccc1)c1ccc(Br)cc1`, 6.97%.
Consider `CSc1nsc(NC(=O)Nc2ccccc2)n1`, for which the inhibition is 31.1% (active).
As to `CCCCCCC(O)(CCN1CCCCC1)c1ccccc1` (stereo unspecified), the inhibition is 97.8% (active).
Consider `CC(C)C[C@H](NC(=O)N1CCn2c1nc1ccccc12)C(=O)NC1CC1`, for which the inhibition was 0.78%.
On to `CC1C(=O)NC(=O)C1c1ccccc1` (stereo unspecified), for which the inhibition was 5.64%.
For the compound `CC(=O)N1CC(C)c2scc(C)[n+]2-c2ccccc21` (stereo unspecified), the inhibition is -1.76%.
For `N=c1n(Cc2ccc(Cl)cc2)c2ccccc2n1CC(O)c1ccco1` (stereo unspecified) the value was 2.61%; for `CCn1c(N)c(Br)c(=O)[nH]c1=O`, -11.1%; for `CCCCCC(O)(CCN1CCCCC1)c1ccccc1` (stereo unspecified), 98.2% (active).
For `O=C1NC[C@H](Cc2ccc(O)cc2)N(C[C@@H]2CCCN2C[C@H](Cc2ccccc2)N2C[C@H](Cc3ccccc3)N(CC3CCCCC3)C(=O)C2=O)C1=O`, the inhibition was -4.87%.
For the compound `N#Cc1ccc(COC(=O)Cn2nnc(-c3ccccc3)n2)cc1`, the inhibition was 1.41%.
`COC(CCN(C)C)(c1ccccc1)c1ccccc1`: the inhibition is 11.5%.
For `COc1ccc(NC(=O)CC(NC(C)c2ccccc2)C(=O)O)cc1` (stereo unspecified) the value was 4.75%; for `CC(=O)OC(C)C[N+](C)(C)C` (stereo unspecified), 95.7% (active); for `N#CCCN(C(=S)Nc1ccc(Cl)c(Cl)c1)C1CCCCC1`, 24.6%.
Regarding `Cc1ccc(S(=O)(=O)NCCC(=O)NC2CCN(Cc3ccccc3)CC2)cc1`, the inhibition was 6.57%.
On to `CCn1ncc(CNC(=O)C2(C)CC2(Br)Br)c1C` (stereo unspecified), for which the inhibition is 4.36%.
In the case of `CCOc1ccc(NC(=O)CSc2nc3ccccc3c(=O)n2Cc2cccs2)cc1`, the inhibition is 8.62%.
On to `Cc1ccc(NC(=O)CN(C)CC(=O)Nc2cccc(F)c2)cc1[N+](=O)[O-]`, for which the inhibition was 35.5% (active).
Turning to `CCOc1ccc2[nH]c(=O)c(CN(CCCO)S(=O)(=O)c3ccc(F)cc3)cc2c1`, the inhibition is 11.3%.
As to `Cc1ccc(S(=O)(=O)N2CCCC(C(=O)N3CCN(C)CC3)C2)cc1` (stereo unspecified), the inhibition is -2.93%.
`COc1cc(CNc2ncnc3c2ncn3[C@H]2CN(Cc3cccs3)C[C@@H](CO)O2)cc(OC)c1OC`: the inhibition was 10.9%.
For `CC(Sc1nn(-c2ccc(Cl)cc2)c(=S)s1)C(=O)NCC1CCCO1` (stereo unspecified), the inhibition was -4.62%.
In the case of `CCOC(=O)c1cccnc1NC(=O)c1ccncc1` it was 4.86%; in that of `COc1ccc(CNS(=O)(=O)c2cc(-c3cc(C)no3)ccc2C(C)C)cc1`, 27.2% (active).
Take `COc1ccc(-c2cc3nc(C)c(CCC(=O)NC(C)CCc4ccco4)c(C)n3n2)c(OC)c1` (stereo unspecified): the inhibition was -13.5%.
Regarding `COc1ccccc1NC(=S)N1CCC(NC(=O)C23CC4CC(CC(C4)C2)C3)CC1`, the inhibition was 6.64%.
Regarding `N#CC1(Nc2ccc3c4c(cccc24)CC3)CCCCC1`, the inhibition was 40.5% (active).
As for `CCN1CCN(C(=O)N[C@@H](C(=O)N[C@@H]2C(=O)N3C(C(=O)O)=C(CSc4nnnn4C)CS[C@H]23)c2ccc(O)cc2)C(=O)C1=O`, the inhibition was -7.79%.
For `O=C(COC(=O)c1ccc(N2CCCC2=O)cc1)c1ccc(OC(F)F)cc1` the value was 6.05%.
As for `Cc1cccc(C(=O)NCC(=O)OCC(=O)N(C)CC(=O)Nc2ccccc2Cl)c1`, the inhibition is 9.75%.
For `CCC(C(=O)OCC(=O)Nc1ccc(C(=O)Nc2ccc(OC)cc2)cc1)c1ccccc1` (stereo unspecified) the value was 36.3% (active); for `O=C(NC(=S)NC1CCS(=O)(=O)C1)c1cccc([N+](=O)[O-])c1` (stereo unspecified), -3.13%; for `CC(=O)OCC(COC(C)=O)OC(C)=O`, -2.99%.
For `COC(=O)c1ccccc1NC(=O)CN(Cc1ccc(Cl)cc1)S(C)(=O)=O`, the inhibition was 5.2%.
`CCN1CCN(c2ccc([N+](=O)[O-])cc2C(=O)c2ccc(Cl)cc2)CC1`: the inhibition is 78.8% (active).
`Cc1ccc(C(=O)N2CC(=O)Nc3ccc(F)cc3C2c2ccc(F)cc2)cc1` (stereo unspecified): the inhibition was 11.2%.
For `CCOc1c(OC)cccc1C(=O)NCC1(c2ccccc2)CCCC1`, the inhibition was 15.3%.
For `COc1ccccc1NS(=O)(=O)c1ccc(C)c(C(=O)NCC(c2ccco2)N(C)C)c1` (stereo unspecified) the value was 6.64%; for `Cc1cccc2cc3c(N)c(C(=O)N4CCCc5ccccc54)sc3nc12`, 28.3% (active).
`CC1=C(C(N)=O)C(c2sccc2C)n2nnnc2N1` (stereo unspecified): the inhibition is -6.06%.
As for `FC(F)(F)Oc1ccccc1C(c1nnnn1C1CCCCC1)N1CCN(C/C=C/c2ccccc2)CC1` (stereo unspecified), the inhibition is -11.2%.
Turning to `CCS(=O)(=O)N1CCC(N2CCN(c3ccccc3)CC2)CC1`, the inhibition was 8.56%.
As to `CN(C)CCNC(=O)c1ccc(Cl)c2cc3ccccc3nc12`, the inhibition is 0.61%.
Turning to `Cc1cc(-c2ccc(S(=O)(=O)N3CCc4ccccc4C3)s2)on1`, the inhibition is 5.38%.
As to `Cc1ccn2c(=O)c(C(=O)NCCC3=CCCCC3)c(O)nc2c1`, the inhibition was 2.86%.
For the compound `CCSc1nsc(NC(=O)Nc2cccc(C(C)=O)c2)n1`, the inhibition was 22.5%.
As to `COn1c(=O)c(=O)n(OC)c2ccccc21`, the inhibition was 6.69%.
Take `COC(=O)/C(C#N)=C/c1occc1C`: the inhibition is 2.54%.
Consider `O=C(COc1ccccc1)Nc1cc2c3c(c1)CC(=O)N3CCC2`, for which the inhibition was -0.99%.
As for `COc1ccccc1C(CNC(=O)c1cccc(NS(=O)(=O)c2ccc(Br)cc2)c1)N(C)C` (stereo unspecified), the inhibition was 93.8% (active).
On to `CSc1ccccc1OCc1cc(C(=O)N2C[C@H]3CC[C@H]2C3)no1`, for which the inhibition is 23.9%.
As for `CCN(C(=O)CSc1nnnn1-c1ccc(OC)cc1)C1CCS(=O)(=O)C1` (stereo unspecified), the inhibition was 12.8%.
In the case of `O=C(NCC1(N2CCCCC2)CCCCC1)c1ccc(NS(=O)(=O)c2ccc(F)cc2)cc1` it was 6.39%; in that of `O=C1C2C3C=CC(C3)C2C(=O)N1c1ccc(-c2nc3ccccc3c(=O)o2)cc1` (stereo unspecified), -6.13%.
As to `Cc1ccc(-c2cnc(C(O)c3cccc(C)c3C)[nH]2)cc1` (stereo unspecified), the inhibition is -3.72%.
For `COCCn1c(C)cc(C(=O)CSc2nc3ccccc3c(=O)n2C(C)COC)c1C` (stereo unspecified) the value was 9.46%.
For `CCCn1nc(NC(=O)C(C)C)c2cc3cc(OC)ccc3nc21`, the inhibition is 14.6%.
As to `O=C1CS(=O)CN1c1ccc(Oc2ccccc2)cc1` (stereo unspecified), the inhibition was -0.11%.
Turning to `CC(C)(C)c1cc2cccnc2n1Cc1cccc(F)c1`, the inhibition is -7.37%.
Take `CCOc1ccc(CN2CCNC(=O)C2CC(=O)NCCCC2CCCC2)cc1` (stereo unspecified): the inhibition was 9.04%.
Regarding `O=C(CCc1ccc(S(=O)(=O)N2CCOCC2)cc1)NN=C1CCCCCCC1`, the inhibition is -2.08%.
`COc1cccc(OCC(=O)NCCS(=O)(=O)N2CCN(c3ccccc3)CC2)c1`: the inhibition was -6.65%.
Turning to `CC(C)N(Cc1nc(-c2ccc3c(c2)OCO3)no1)CC1CCC(=O)N1` (stereo unspecified), the inhibition is 16%.
On to `OC[C@@H]1CN(Cc2ccc(F)cc2)C[C@H](n2cnc3c(NC4CCCC4)ncnc32)O1`, for which the inhibition is 4.45%.
As to `OC[C@@H]1CN(Cc2ccc(-c3ccccc3)cc2)C[C@H](n2cnc3c(NC4CCCC4)ncnc32)O1`, the inhibition was 31.4% (active).
Consider `OC[C@@H]1CN(C2CCCC2)C[C@H](n2cnc3c(NC4CCC4)ncnc32)O1`, for which the inhibition was 9.41%.
On to `O=C(NNC(=S)Nc1ccccc1)c1cccc(S(=O)(=O)N2CCOCC2)c1`, for which the inhibition was -3.26%.
Consider `Cc1ccc(C(=O)NCC(=O)OCC(=O)NC2CCCCCCC2)cc1`, for which the inhibition is 7.24%.
In the case of `Cc1cccc(CSc2nc3c(c(=O)n2C)SCC3)c1` it was 36.1% (active); in that of `COCCn1c(SCC(=O)Nc2ccc(F)cc2F)nc2c(c1=O)SCC2`, -2.37%; in that of `COCCn1c(SCC(=O)Nc2ccccc2F)nc2c(c1=O)SCC2`, -1.26%.
For `CN(CCCNC(=O)CN1C(=O)CC(C)(C)S(=O)(=O)c2ccccc21)C1CCCCC1` the value was 3.09%; for `CC1(C)C2CC=C(/C=N/NC(=O)C3CC3)C1C2` (stereo unspecified), -4.33%; for `COc1cc(C(=O)N2CCN(S(=O)(=O)c3ccc(C(C)C)cc3)CC2)ccc1OCC(=O)N1CCOCC1`, -6.27%.
For `C=C(C)c1cccc(C(C)(C)NC(=O)NC2CCCC2)c1`, the inhibition was -4.91%.
For `C=C(C)c1cccc(C(C)(C)NC(=O)NCCN(CC)CC)c1`, the inhibition was 52.3% (active).
In the case of `C=C(C)c1cccc(C(C)(C)NC(=O)N2CCN(c3ncccn3)CC2)c1` it was 4.22%.

The inhibition is the drop in the measured response relative to a control, in per cent.
